Drawing on article PMC7862700, “An all-to-all approach to the identification of sequence-specific readers for epigenetic DNA modifications on cytosine”, this text covers binding signal for 1 sequence.

What all share (assay): DAPPL (digital affinity profiling via proximity ligation, sequencing); 10 mM Tris-HCl pH 7.5, 50 mM NaCl, 1 mM DTT, 4% glycerol, room temperature, 30 min; GST-TFs on glutathione beads, 16-mer random dsDNA library, 0.1% formaldehyde crosslink after washing; high values mean tight binding
The target of assay [1] is T1, FLI1 (Homo sapiens, UniProt Q01543 1-452).
T1 sequence: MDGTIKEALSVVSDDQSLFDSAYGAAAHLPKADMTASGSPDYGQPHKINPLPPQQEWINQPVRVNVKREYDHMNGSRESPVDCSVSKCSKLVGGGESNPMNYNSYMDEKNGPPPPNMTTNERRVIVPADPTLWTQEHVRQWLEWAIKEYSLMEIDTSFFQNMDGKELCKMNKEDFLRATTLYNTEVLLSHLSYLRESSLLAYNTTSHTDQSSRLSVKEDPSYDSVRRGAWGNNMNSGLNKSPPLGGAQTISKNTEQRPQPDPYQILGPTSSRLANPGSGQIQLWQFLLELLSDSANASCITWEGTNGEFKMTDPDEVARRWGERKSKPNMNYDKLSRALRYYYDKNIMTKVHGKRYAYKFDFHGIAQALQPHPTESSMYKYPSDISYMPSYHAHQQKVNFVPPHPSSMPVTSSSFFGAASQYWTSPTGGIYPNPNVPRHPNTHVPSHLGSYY
Particulars: protein: recombinant; tags: N-terminal GST; dsDNA, one strand shown. Summed up:
(§1)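 Pools of DNA-barcoded human transcription factors, expressed in yeast as GST fusions on glutathione beads and combined with a tag-only sample, were incubated with 200 nmole of a 16-mer random double-stranded DNA library. Incubation took 30 min at room temperature in Tris/NaCl/DTT/glycerol buffer and was followed by washing, 0.1% formaldehyde crosslinking, proximity ligation (BsaI/T4 ligase, 1 h, 37 °C), PCR amplification and sequencing on an Illumina NextSeq500. Binding signal is the ratio of a hexamer's read frequency for a factor to its frequency for the tag-only sample.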

The target of assay [2] is T2, ELK1 (Homo sapiens, UniProt P19419 1-428).
T2 sequence: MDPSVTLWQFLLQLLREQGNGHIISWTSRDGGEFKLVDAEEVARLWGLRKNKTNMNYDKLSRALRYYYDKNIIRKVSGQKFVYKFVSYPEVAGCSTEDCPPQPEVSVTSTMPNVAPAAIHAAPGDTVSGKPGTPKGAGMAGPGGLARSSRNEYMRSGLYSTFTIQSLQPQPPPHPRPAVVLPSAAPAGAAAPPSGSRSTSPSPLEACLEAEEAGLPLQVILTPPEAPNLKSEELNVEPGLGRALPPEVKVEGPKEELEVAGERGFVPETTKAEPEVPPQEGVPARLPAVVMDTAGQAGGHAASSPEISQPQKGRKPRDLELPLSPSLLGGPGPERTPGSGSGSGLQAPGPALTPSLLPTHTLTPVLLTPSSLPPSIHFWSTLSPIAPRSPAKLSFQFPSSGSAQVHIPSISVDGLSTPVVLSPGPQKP
The following applies: protein: recombinant; tags: N-terminal GST; dsDNA, one strand shown. Summed up:
as §1

The target of assay [3] is T3, GABPA (Homo sapiens, UniProt Q06546 1-454).
T3 sequence: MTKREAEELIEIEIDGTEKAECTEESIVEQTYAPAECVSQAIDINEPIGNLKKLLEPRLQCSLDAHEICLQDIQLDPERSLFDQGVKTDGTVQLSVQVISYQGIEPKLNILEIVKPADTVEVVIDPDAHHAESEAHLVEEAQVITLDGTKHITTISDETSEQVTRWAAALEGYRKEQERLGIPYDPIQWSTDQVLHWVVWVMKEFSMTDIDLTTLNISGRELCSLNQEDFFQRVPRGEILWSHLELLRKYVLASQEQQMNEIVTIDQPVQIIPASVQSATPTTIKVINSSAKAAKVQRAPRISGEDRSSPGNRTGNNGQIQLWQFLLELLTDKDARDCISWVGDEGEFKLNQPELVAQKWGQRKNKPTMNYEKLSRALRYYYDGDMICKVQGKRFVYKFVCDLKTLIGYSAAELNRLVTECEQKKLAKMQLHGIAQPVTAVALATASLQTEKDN
The following applies: protein: recombinant; tags: N-terminal GST; dsDNA, one strand shown. Summed up: as §1

Assay [4] has as its target ELF1 (Homo sapiens, UniProt P32519 1-619). Particulars: protein: recombinant; tags: N-terminal GST; dsDNA, one strand shown. Put shortly:
as §1

For assay [5], the target named is T4, EHF (Homo sapiens, UniProt Q9NZC4 1-300).
T4 sequence: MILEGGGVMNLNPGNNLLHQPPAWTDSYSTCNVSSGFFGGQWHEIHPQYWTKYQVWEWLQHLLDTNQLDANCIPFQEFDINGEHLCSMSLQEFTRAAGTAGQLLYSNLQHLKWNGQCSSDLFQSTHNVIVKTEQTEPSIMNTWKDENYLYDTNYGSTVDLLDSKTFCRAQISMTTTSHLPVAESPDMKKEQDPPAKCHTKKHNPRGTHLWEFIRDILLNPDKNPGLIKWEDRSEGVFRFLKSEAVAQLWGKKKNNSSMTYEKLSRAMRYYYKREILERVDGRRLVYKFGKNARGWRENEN
Particulars: protein: recombinant; tags: N-terminal GST; dsDNA, one strand shown. Summed up:
as §1

Assay [6] has as its target SPI1 (Homo sapiens, UniProt P17947 1-270). The following applies: protein: recombinant; tags: N-terminal GST; dsDNA, one strand shown. Summed up:
as §1

Assay [7] has as its target SPIB (Homo sapiens, UniProt Q01892 1-262). The following applies: protein: recombinant; tags: N-terminal GST; dsDNA, one strand shown. Summed up:
as §1

Assay [8] concerns the target T5, ELK3 (Homo sapiens, UniProt P41970 1-407).
T5 sequence: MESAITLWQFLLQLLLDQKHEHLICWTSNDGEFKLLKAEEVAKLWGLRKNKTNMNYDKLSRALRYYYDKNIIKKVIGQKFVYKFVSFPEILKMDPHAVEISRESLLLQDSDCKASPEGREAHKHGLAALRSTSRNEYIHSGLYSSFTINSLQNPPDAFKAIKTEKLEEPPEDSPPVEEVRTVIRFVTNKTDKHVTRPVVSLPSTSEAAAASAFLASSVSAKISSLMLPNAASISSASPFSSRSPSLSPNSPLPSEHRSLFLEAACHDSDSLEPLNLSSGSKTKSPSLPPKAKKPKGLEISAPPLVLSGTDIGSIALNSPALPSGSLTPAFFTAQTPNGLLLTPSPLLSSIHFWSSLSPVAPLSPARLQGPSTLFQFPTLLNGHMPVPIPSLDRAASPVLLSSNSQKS
Particulars: protein: recombinant; tags: N-terminal GST; dsDNA, one strand shown. Summed up: as §1

Assay [9] has as its target T6, FEV (Homo sapiens, UniProt Q99581 1-238).
T6 sequence: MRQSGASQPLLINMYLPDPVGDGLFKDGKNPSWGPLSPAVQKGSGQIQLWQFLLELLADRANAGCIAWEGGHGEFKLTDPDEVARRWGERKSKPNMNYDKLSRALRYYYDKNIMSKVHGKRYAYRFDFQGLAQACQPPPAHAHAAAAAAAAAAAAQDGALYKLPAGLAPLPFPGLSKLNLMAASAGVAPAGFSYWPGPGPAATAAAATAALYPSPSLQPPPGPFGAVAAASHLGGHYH
The following applies: protein: recombinant; tags: N-terminal GST; dsDNA, one strand shown. Put shortly:
as §1

The target in assay [10] is ETV5 (Homo sapiens, UniProt P41161 1-510). Particulars: protein: recombinant; tags: N-terminal GST; dsDNA, one strand shown. Summed up:
as §1

Assay [11] concerns the target HSF1 (Homo sapiens, UniProt Q00613 1-529). The following applies: protein: recombinant; tags: N-terminal GST; chain copies: 3; dsDNA, one strand shown. Put shortly:
as §1

Assay [12] has as its target T7, SPIC (Homo sapiens, UniProt Q8N5J4 1-248).
T7 sequence: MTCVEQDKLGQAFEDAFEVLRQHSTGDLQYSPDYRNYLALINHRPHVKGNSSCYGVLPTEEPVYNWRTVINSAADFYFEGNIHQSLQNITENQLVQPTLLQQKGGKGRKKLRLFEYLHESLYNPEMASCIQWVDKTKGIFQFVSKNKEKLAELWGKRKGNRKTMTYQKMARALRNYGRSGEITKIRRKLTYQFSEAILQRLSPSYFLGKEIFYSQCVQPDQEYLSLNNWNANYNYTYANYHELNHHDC
Particulars: protein: recombinant; tags: N-terminal GST; dsDNA, one strand shown. Summed up: as §1

In assay [13] the target is ELF4 (Homo sapiens, UniProt Q99607 1-663). Particulars: protein: recombinant; tags: N-terminal GST; dsDNA, one strand shown. Put shortly:
as §1

Assay [14] addresses T8, ELK4 (Homo sapiens, UniProt P28324-2 1-405).
T8 sequence: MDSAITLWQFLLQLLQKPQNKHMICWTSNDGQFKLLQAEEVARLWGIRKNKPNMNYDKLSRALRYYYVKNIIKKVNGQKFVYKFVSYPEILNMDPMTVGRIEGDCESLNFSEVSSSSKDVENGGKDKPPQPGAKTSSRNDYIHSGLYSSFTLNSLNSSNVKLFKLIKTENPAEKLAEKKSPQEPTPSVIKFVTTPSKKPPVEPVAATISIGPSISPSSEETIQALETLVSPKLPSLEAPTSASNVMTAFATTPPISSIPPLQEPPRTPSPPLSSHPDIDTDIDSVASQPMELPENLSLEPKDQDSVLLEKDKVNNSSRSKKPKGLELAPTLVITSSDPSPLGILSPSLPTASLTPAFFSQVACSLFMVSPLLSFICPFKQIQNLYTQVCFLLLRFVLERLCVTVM
The following applies: protein: recombinant; tags: N-terminal GST; dsDNA, one strand shown. Summed up: as §1

Assay [15] addresses T9, ETV2 (Homo sapiens, UniProt O00321 1-342).
T9 sequence: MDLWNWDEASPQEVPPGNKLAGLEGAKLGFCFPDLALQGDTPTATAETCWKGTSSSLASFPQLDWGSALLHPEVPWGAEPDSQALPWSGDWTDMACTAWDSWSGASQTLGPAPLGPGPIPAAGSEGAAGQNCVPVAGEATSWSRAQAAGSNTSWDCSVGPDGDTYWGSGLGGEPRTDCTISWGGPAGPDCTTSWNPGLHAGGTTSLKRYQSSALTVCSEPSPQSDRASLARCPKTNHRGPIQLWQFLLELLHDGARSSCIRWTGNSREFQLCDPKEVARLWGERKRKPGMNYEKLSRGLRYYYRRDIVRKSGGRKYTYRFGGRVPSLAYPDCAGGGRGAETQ
Particulars: protein: recombinant; tags: N-terminal GST; dsDNA, one strand shown. Put shortly: as §1

The target in assay [16] is T10, ELF3 (Homo sapiens, UniProt P78545 1-371).
T10 sequence: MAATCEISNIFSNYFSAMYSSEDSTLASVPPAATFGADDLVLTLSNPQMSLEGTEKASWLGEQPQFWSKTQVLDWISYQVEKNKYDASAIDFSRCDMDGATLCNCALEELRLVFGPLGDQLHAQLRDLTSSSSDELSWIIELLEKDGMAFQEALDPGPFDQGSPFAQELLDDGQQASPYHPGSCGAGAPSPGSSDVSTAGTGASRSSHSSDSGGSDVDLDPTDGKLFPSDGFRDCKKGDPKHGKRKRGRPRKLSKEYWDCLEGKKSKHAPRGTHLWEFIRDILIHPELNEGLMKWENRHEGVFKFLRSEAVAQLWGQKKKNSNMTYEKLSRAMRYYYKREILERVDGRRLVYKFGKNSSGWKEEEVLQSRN
Particulars: protein: recombinant; tags: N-terminal GST; dsDNA, one strand shown. Put shortly: as §1

The target of assay [17] is CRX (Homo sapiens, UniProt O43186 1-299). The following applies: protein: recombinant; tags: N-terminal GST; dsDNA, one strand shown. Put shortly: as §1
Chain of CRX (O43186 whole entry): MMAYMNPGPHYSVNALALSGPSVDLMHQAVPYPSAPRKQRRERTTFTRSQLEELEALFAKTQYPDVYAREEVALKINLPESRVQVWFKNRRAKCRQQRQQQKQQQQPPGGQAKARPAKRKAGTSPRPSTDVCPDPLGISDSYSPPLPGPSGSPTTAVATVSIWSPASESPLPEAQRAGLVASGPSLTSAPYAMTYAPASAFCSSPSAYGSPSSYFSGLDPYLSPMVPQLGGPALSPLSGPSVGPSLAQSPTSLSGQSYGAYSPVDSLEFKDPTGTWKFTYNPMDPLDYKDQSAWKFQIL
In assay [18] the target is ETV1 (Homo sapiens, UniProt P50549 1-477). The following applies: protein: recombinant; tags: N-terminal GST; dsDNA, one strand shown. Put shortly: as §1
Chain of ETV1 (P50549 whole entry): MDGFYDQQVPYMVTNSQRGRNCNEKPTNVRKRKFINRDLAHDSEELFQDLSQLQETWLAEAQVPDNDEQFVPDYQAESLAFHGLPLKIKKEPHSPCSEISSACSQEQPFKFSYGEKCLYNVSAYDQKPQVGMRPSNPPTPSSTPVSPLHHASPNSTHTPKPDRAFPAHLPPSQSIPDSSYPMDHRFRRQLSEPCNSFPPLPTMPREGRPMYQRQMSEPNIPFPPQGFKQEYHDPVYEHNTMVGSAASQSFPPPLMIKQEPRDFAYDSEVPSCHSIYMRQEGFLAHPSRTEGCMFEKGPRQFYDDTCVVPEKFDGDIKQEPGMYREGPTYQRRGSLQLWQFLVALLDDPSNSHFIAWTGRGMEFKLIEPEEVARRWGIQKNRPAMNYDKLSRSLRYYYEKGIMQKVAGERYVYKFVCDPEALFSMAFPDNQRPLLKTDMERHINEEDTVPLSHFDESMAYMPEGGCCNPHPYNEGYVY

Chain of SPIB (Q01892 whole entry): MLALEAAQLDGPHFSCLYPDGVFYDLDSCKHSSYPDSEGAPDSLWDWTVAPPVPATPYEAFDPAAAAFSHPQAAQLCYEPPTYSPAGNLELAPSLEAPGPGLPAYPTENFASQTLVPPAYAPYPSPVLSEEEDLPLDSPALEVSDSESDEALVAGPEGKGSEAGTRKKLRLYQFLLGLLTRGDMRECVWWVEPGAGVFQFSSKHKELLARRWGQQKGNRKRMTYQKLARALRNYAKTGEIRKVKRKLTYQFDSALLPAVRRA
Chain of ETV5 (P41161 whole entry): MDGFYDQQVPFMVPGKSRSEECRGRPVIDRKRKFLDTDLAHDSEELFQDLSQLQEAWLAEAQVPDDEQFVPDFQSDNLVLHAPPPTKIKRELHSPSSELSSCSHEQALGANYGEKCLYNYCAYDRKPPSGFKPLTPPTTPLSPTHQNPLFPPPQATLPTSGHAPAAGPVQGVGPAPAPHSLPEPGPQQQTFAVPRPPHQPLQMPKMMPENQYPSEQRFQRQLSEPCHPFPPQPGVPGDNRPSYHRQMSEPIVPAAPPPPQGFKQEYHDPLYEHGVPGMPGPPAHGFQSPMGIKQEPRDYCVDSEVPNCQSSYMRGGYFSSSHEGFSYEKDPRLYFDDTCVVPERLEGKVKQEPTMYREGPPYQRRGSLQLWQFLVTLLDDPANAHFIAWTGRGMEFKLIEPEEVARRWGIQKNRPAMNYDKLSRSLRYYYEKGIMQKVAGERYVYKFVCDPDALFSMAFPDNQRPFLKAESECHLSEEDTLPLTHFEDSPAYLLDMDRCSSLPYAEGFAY
Chain of ELF4 (Q99607 whole entry): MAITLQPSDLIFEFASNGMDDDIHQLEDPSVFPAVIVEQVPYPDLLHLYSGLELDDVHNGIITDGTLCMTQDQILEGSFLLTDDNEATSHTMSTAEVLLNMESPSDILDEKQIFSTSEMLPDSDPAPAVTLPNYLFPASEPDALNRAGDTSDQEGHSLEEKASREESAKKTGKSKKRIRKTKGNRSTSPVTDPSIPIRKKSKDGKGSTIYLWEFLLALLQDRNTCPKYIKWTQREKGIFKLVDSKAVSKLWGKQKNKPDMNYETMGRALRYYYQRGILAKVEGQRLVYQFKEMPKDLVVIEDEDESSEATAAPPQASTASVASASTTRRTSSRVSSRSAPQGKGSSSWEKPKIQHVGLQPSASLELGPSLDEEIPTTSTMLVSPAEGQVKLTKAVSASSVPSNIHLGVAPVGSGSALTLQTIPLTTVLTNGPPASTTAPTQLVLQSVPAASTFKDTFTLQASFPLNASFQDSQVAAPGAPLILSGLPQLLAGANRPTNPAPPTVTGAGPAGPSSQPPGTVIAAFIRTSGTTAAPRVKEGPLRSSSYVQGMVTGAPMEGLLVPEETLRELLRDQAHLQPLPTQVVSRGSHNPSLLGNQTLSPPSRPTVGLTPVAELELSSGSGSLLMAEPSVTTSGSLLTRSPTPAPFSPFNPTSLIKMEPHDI
Chain of HSF1 (Q00613 whole entry): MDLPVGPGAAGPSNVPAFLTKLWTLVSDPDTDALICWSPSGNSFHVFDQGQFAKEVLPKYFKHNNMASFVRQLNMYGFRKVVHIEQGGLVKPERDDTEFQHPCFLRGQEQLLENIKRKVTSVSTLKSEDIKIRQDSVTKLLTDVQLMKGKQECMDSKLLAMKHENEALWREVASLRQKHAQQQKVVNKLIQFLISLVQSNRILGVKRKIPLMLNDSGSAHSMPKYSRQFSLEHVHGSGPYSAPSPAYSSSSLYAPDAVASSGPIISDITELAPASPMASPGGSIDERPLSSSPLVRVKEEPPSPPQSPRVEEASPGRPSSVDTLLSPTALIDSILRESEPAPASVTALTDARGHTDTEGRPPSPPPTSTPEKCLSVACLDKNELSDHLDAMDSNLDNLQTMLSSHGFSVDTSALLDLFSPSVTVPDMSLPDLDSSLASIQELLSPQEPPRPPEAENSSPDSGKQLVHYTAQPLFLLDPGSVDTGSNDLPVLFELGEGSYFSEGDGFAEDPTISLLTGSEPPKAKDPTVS
Chain of ELF1 (P32519 whole entry): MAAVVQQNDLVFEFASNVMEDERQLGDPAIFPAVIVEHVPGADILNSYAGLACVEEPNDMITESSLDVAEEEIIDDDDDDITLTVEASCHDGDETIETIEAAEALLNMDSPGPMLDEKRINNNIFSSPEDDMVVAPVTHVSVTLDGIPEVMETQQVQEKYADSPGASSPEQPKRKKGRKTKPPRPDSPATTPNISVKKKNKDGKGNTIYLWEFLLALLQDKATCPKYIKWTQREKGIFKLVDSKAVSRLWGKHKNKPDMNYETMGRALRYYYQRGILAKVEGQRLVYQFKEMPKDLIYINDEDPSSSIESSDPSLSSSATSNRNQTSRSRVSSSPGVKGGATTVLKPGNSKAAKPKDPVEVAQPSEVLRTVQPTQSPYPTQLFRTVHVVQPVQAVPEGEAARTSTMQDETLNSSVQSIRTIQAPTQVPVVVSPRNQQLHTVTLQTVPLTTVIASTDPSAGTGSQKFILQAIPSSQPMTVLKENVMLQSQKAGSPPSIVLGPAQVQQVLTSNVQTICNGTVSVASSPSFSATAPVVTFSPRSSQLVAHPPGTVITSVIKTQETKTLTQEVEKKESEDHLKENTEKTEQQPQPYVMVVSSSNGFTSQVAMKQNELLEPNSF

With TAATCG, the binding signal in assay [1] was 1.07 fold enrichment (6-mer frequency, TF over GST control); in assay [2], 1.09 fold enrichment (6-mer frequency, TF over GST control); in [3], 1.14 fold enrichment (6-mer frequency, TF over GST control); in assay [4], 1.04 fold enrichment (6-mer frequency, TF over GST control); in [5], 1.07 fold enrichment (6-mer frequency, TF over GST control); in assay [6] it was 1.02 fold enrichment (6-mer frequency, TF over GST control). Further, the binding signal in assay [7] was 1.04 fold enrichment (6-mer frequency, TF over GST control); in [8] it was 1.07 fold enrichment (6-mer frequency, TF over GST control); in assay [9], 1.01 fold enrichment (6-mer frequency, TF over GST control); in [10], 1.07 fold enrichment (6-mer frequency, TF over GST control); in assay [11], 1.93 fold enrichment (6-mer frequency, TF over GST control); in assay [12], 1 fold enrichment (6-mer frequency, TF over GST control). The binding signal is 1.07 fold enrichment (6-mer frequency, TF over GST control) in assay [13]; 1.1 fold enrichment (6-mer frequency, TF over GST control) in assay [14]; 1.04 fold enrichment (6-mer frequency, TF over GST control) in assay [15]; 1.07 fold enrichment (6-mer frequency, TF over GST control) in assay [16]; 2.89 fold enrichment (6-mer frequency, TF over GST control) in assay [17]; 1.01 fold enrichment (6-mer frequency, TF over GST control) in assay [18].
